Records with an inconclusive call do not appear. Activity calls are given as the source filed them. The rule behind the calls is not given here.

A short description of the first assay: qHTS Assay for Inhibitors of Influenza NS1 Protein Function: Viral Replication TCID50. Particulars: Influenza virus replication in cells, at 10 µM, stronger effect = lower value. The text has this: Influenza is a world-wide public health problem and emerging forms of the virus have the potential to cause a pandemic of equal or greater magnitude to the outbreaks recorded in 1918, 1957 or 1968. Vaccine development is proceeding and there also exist two classes of anti-influenza compounds. However these therapeutic modalities are neither fully effective nor widely enough available to fulfill global needs. In addition their potential usefulness against newly emergent strains is not known. Efforts are needed to develop novel agents against influenza virus, including broad-spectrum agents. Identification of small molecules that inhibit NS1 function either directly or by interfering with specific cellular pathways may be a key to increasing our defense against the virus.
We have miniaturized and optimized a cell based assay in which NS1 from influenza A is expressed in the budding yeast S. cerevisiae. NS1 is a multi-functional protein that counters the host innate immune response and facilitates viral versus cellular gene expression. Expression of NS1 causes a pronounced slow growth phenotype in yeast due to its intrinsic molecular activities. Small molecules that suppress the slow growth phenotype can be identified by a straightforward growth recovery assay using optical density (OD) as the measurement. The same yeast strain not expressing NS1 was used as positive control in the yeast growth recovery assay.
Hits resulting from the primary screen and other follow-up screens, were tested in two concentrations in this viral replication assay.
NIH Chemical Genomics Center [NCGC]
NIH Molecular Libraries Probe Centers Network [MLPCN]
Assay Submitter (PI): Daniel Engel, University of Virgina
Cell monolayers were infected at an m.o.i. of 0.1 for 48 h in the presence or absence of the compound, which was added at the beginning of infection. Virus titres were determined by TCID50 analysis (Reed, L. J. & Muench, H. (1938). A simple method of estimating fifty per cent endpoints. Am J Epidemiol 27, 493-497)
As for `COc1cc(-c2c3c(C)nn(-c4ccccc4)c3nc3[nH]c(=O)[nH]c(=O)c23)ccc1O`, the viral titer (log10 TCID50) is 8.66 (active).

Regarding `COc1ccc(-c2c(C#N)c(=O)[nH]c3c2c(C)nn3-c2ccc(F)cc2)cc1OC`, the viral titer (log10 TCID50) is 9 (active).

Regarding `COc1cc(-c2ccnc3c2c(C)nn3-c2ccc(F)cc2)ccc1O`, the viral titer (log10 TCID50) was 8.68 (active).

Turning to `COc1cc(-c2ccnc3c2c(C)nn3-c2cccc(F)c2)ccc1O`, the viral titer (log10 TCID50) was 9 (active).

Regarding `COc1ccc(-c2c(C#N)c(N)nc3c2c(C)nn3-c2ccc(F)cc2)cc1OC`, the viral titer (log10 TCID50) was 8.66 (active).

Take `COc1cc(-c2c(C(=O)O)cnc3c2c(C)nn3-c2ccc(F)cc2)ccc1O`: the viral titer (log10 TCID50) is 8.5 (active).

With `COc1cc(-c2ccnc3c2c(C)nn3-c2ccccc2)ccc1O`, the viral titer (log10 TCID50) was 9 (active).

`COc1ccc(-c2ccnc3c2c(C)nn3-c2ccc(F)cc2)cc1`: the viral titer (log10 TCID50) was 8.33 (active).

Turning to `COc1ccc(-c2c3c(C)nn(-c4ccccc4)c3nc3[nH]c(=O)[nH]c(=O)c23)cc1O`, the viral titer (log10 TCID50) was 8.66 (active).

As to `COc1ccc(-c2ccnc3c2c(C)nn3-c2ccc(F)cc2)cc1OC`, the viral titer (log10 TCID50) was 8.66 (active).

Staying with this assay, now noted: Influenza virus replication in cells, viral titer, at 5 µM, stronger effect = lower value.
Regarding `COc1cc(-c2c3c(C)nn(-c4ccccc4)c3nc3[nH]c(=O)[nH]c(=O)c23)ccc1O`, the viral titer (log10 TCID50) came to 8.66.

Take `COc1ccc(-c2c(C#N)c(=O)[nH]c3c2c(C)nn3-c2ccc(F)cc2)cc1OC`: the viral titer (log10 TCID50) worked out at 9.

The molecule `COc1cc(-c2ccnc3c2c(C)nn3-c2ccc(F)cc2)ccc1O` registered a viral titer (log10 TCID50) of 8.88.

Molecule `COc1cc(-c2ccnc3c2c(C)nn3-c2cccc(F)c2)ccc1O` came in with a viral titer (log10 TCID50) of 9.

In turn, `COc1ccc(-c2c(C#N)c(N)nc3c2c(C)nn3-c2ccc(F)cc2)cc1OC` displayed a viral titer (log10 TCID50) of 8.66.

As to `COc1cc(-c2c(C(=O)O)cnc3c2c(C)nn3-c2ccc(F)cc2)ccc1O`, the viral titer (log10 TCID50) was found to be 8.88.

`COc1cc(-c2ccnc3c2c(C)nn3-c2ccccc2)ccc1O` registered a viral titer (log10 TCID50) of 9.

Regarding `COc1ccc(-c2ccnc3c2c(C)nn3-c2ccc(F)cc2)cc1`, the viral titer (log10 TCID50) amounted to 9.

In turn, `COc1ccc(-c2c3c(C)nn(-c4ccccc4)c3nc3[nH]c(=O)[nH]c(=O)c23)cc1O` returned a viral titer (log10 TCID50) of 8.66.

In turn, `COc1ccc(-c2ccnc3c2c(C)nn3-c2ccc(F)cc2)cc1OC` registered a viral titer (log10 TCID50) of 9.

(Values after PubChem BioAssay AID602454 (National Center for Advancing Translational Sciences (NCATS), 2012).)
